Screens from PubChem BioAssay.
Rows were chosen to be rich in hits. Some 10% of all compounds tested hit in one or more screens of this group.
ALDH1A1 inh: inhibitors of human aldehyde dehydrogenase 1A1; P00352; Purified ALDH1A1, NADH fluorescence, propionaldehyde substrate; Potency, µM (highest dose often 75.3 µM), inactives show at the highest dose activity, negative = inhibition, usual class: inhibitors; 220,000 tested, 7.3% active; AID 1030;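 note: potency is the fitted concentration of half-maximal effect; plate controls were no enzyme wells and a reference inhibitor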
Target sequence (P00352 whole entry, looked up): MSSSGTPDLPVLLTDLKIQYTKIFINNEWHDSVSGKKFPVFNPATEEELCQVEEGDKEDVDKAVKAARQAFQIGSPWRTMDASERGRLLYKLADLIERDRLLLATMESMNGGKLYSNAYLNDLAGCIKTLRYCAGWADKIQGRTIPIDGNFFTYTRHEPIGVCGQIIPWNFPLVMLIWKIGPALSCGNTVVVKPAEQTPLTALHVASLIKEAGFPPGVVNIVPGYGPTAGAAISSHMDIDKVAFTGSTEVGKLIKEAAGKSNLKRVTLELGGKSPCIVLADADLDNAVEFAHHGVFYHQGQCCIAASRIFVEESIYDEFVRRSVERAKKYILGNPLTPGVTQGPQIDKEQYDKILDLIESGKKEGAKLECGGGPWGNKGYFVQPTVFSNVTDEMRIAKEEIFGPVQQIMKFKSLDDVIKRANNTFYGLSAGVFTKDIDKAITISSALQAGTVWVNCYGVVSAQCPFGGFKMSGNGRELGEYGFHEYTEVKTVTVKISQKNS
HPGD block: HPGD (human) dehydrogenase inhibition | Potency, µM, without a hit: at the highest dose activity change, negative = inhibition, actives largely listed as inhibitors | purified HPGD, NADH fluorescence kinetic, PGE2 substrate | 150,000 tested, 4.3% active | P15428; note: potency is the fitted concentration of half-maximal effect
Target sequence (P15428 whole entry, looked up): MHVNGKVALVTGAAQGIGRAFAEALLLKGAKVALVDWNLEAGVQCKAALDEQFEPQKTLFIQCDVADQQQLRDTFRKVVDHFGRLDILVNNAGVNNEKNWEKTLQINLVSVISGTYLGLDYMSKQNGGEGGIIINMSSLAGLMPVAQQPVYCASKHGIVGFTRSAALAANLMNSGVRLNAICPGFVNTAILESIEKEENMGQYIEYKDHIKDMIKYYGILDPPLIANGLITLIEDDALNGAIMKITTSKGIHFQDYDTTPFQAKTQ
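20 nM HPGD preincubated 15 min at room temperature with compound in 50 mM Tris-HCl pH 8, 0.01% Tween 20. Started with 1 mM NAD+ and 30 uM prostaglandin E2; NADH fluorescence (360/450 nm) read 5 times over 30-s intervals, last minus first.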
LMNA splice mod: changes lamin A minigene splicing in HeLa cells; HeLa LMNA splicing GFP/RFP minigene ratio, 48 h; Potency, µM (highest dose often 46.1 µM), for the others: at the highest dose ratio change, negative = inhibition, hits mostly inhibitors; 200,000 tested, 0.01% active; active = well fitted inhibition curve with a large enough effect in the signal ratio, with a control signal flat, not every such curve was filed as active; inconclusive = small, poorly fitted or top-dose-only effect, or effect the other way, or a change in a side signal; the % refers to the signal ratio; note: potency is the fitted concentration of half-maximal effect
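S3 HeLa cells stably expressing lamin A-EGFP splicing minigene plus DsRed2, 600 cells/well, 48 h compound exposure at 37C. Laser-scanning cytometry; analysed as GFP (500-530 nm)/RFP (575-640 nm) total intensity ratio; 0.5% DMSO vehicle.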
PNC inhibitor: perinucleolar compartment assembly inhibition | PC3M PTB-GFP, PNC prevalence imaging, 16 h; stronger effect = lower value | activity change (PNC), negative = inhibition, % at 10 µM | 140,000 tested, 3.1% active;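 active = readout at or below -70, meaning at least 70% loss of cells showing the perinucleolar compartment, a nuclear body marking cancer cells; inconclusive = readout between -30 and a set limit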;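 note: plate controls were DMSO wells for no effect and camptothecin positive control wells for full effect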
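Compounds are pinned in duplicate onto adhered PC3M cells stably expressing GFP-tagged PTB and incubated 16 h at 37 C. Cells are then fixed, nuclei stained with Hoechst, and PNC-positive cells counted.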
ALOX12 inhib: blocks human 12-lipoxygenase activity. purified 12-hLO, xylenol orange hydroperoxide absorbance. P18054. Potency, µM (highest dose often 57.1 µM), without a hit: at the top dose activity change, negative = inhibition, actives largely listed as inhibitors. 150,000 tested, 0.12% active. AID 1452; active = well fitted inhibition curve with a large enough effect; inconclusive = small, poorly fitted or top-dose-only effect; note: potency is the fitted concentration of half-maximal effect; nearly all actives have a fitted effect of over 55% in size
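Lipoxygenase turnover measured by absorbance at 573 and 405 nm after Fe-XO development. Human 12hLO 150 nM, arachidonate 40 uM, pH 7.0 Hepes buffer with detergent; 15 min compound preincubation, 30 min reaction.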
Numbers without * were called inactive; ? = inconclusive; / = not tested or not shown; [ ] = dose if it differs, or a comment. Unless noted, calls come from the whole dose curve; as a rule, active = well fitted inhibition curve with a large enough effect (not every such curve was filed as active); inconclusive = small, poorly fitted or top-dose-only effect, or another doubt; inactive = no such curve, though single readings can be large or run the other way. Unless noted, % is set by controls: 0 for no effect and ±100 for the full control effect.

SMILES | ALDH1A1 inh | HPGD block | LMNA splice mod | PNC inhibitor | ALOX12 inhib
O=C(c1cc([N+](=O)[O-])ccc1Cl)N1CCN(c2ccccc2)CC1 | ? | -12.5% | -11.9% | 29.0 | -0.8%
CCOC(=O)c1ccccc1NS(=O)(=O)c1ccc(N2CCCCS2(=O)=O)cc1 | / | / | 4.7%[46 µM] | / | /
C=C(C(=O)OCC)C(=O)c1ccccc1 | 14.1µM* | -7.8% | / | / | /
COc1ccccc1-c1ccc2ncnc(N(C)Cc3ccco3)c2c1 | -13.2% | / | ? | / | /
CC(C)CN(CCCNC(=O)CC1Oc2ccccc2NC1=O)CC(C)C (stereo unspecified) | 5.5% | 4.2% | -6.0% | 42.6 | -0.4%
CC1CC[C@@]2(OC1)OC1CC3C4CC[C@H]5CC(O)CC[C@@]5(C)C4CC[C@]3(C)C1C2C (stereo partly specified) | 1.1% | -11.1% | -8.4% | / | -0.6%
Cc1ccc(S(=O)(=O)N=Nc2c(O)[nH]c3ccccc23)cc1C | ? | -10.1% | 31.5% | 31.1 | 0.6%
CCOC(=O)c1c(C)c(C(=O)N2CCc3ccccc3C2)c(C)n1CC | ? | 4.47µM* | ? | 20.6 | -4.4%
COC(=O)c1c(N2C(=O)CC(Sc3ccccc3C(=O)O)C2=O)sc2c1CCCC2 (stereo unspecified) | 0.447µM* | / | / | / | /
O=C(Cc1ccc(Cl)cc1)NCC(c1cccs1)S(=O)(=O)c1ccc(F)cc1 (stereo unspecified) | / | / | 17.0%[46 µM] | / | /
O=C(O)CN1CCCC1=Nc1ccccc1 | 89.1µM* | -8.4% | 12.4% | -10.7 | 11.4%
O=C1c2ccccc2-c2c1cccc2C(=O)N1CCN(C(=O)c2ccco2)CC1 | 15.8µM* | -9.5% | 8.7% | 36.8 | -5.0%
Cc1cc(NS(=O)(=O)c2ccc(NC(=S)NC(=O)c3ccc(Cl)cc3Cl)cc2)no1 | -0.1% | 25.1µM* | 25.6% | 0.4 | ?
COc1ccc([N+](=O)[O-])cc1N(CC(=O)N1CCCC1)S(C)(=O)=O | -6.0% | / | / | / | /
CCn1c(C(=O)N2CCCC(C(=O)NCCc3ccc(C)cc3)C2)cc2sccc21 (stereo unspecified) | 31.6µM* | -4.9% | ? | ? | -4.8%
O=C(CCS(=O)(=O)c1cccc2nsnc12)N1CC(=O)N(CCc2ccccc2)C(=O)C1 | 22.4µM* | -21.9% | -1.5% | ? | -0.8%
Cc1ccc(SCC(=O)N2CCOCC2)cc1 | -0.3% | -14.3% | 4.2% | -2.0 | 0.3%
CCCNC(=O)c1ccc2snnc2c1 | ? | -16.1% | 2.7% | 6.1 | 10.6%
CCOc1ccccc1CNC(=O)C1CCN(Cc2cc3ccccc3n2Cc2ccccc2)CC1 | / | / | -1.2%[46 µM] | / | /
O=C1CN(CC(=O)Nc2cccc(Cl)c2Cl)c2ccccc2N1 | 3.98µM* | / | -4.5%[46 µM] | / | /
COc1ccc(S(=O)(=O)NCCSCc2ccco2)cc1Cl | 20µM* | 0.0% | -11.8% | ? | -7.6%
Cc1cc(O)c(C=O)c2c1C(=O)Oc1c(C)c(O)c3c(c1O2)C(O)OC3=O (stereo unspecified) | ? | 10µM* | / | / | ?
O=C(c1ccccc1)c1nc2ccccc2n(CCCn2c(=O)c(C(=O)c3ccccc3)nc3ccccc32)c1=O | 11.2µM* | -2.0% | 1.7% | ? | -12.5%
O=c1c(-c2ccnn2-c2cccc(Cl)c2)cnc2n1CCS2 | -0.2% | -1.9% | 2.6% | -80.5* | -2.9%
O=C(COc1ccc(Cl)cc1Cl)NCc1ccco1 | 0.2% | ? | ? | 36.7 | -13.8%
SMILES | ALDH1A1 inh | HPGD block | LMNA splice mod | PNC inhibitor | ALOX12 inhib
COc1ccccc1NS(=O)(=O)c1cc(NC(=O)CNC(=O)c2ccccc2)ccc1C | -14.3% | -12.5% | -16.5% | 38.2 | 3.5%
CCN1C(=O)N/C(=C/c2ccc(C)o2)C1=O | 15µM* | -22.9% | 5.2% | 13.0 | -4.1%
CS(=O)(=O)N(CC(=O)N1CCN(c2ccccc2F)CC1)C1CCCCC1 | 7.94µM* | -19.5% | 1.3% | -88.0* | 11.8%
CCOc1ccc(N=C2NC(=O)S/C2=C\c2ccc(N(C)C)cc2)cc1 | -0.7% | -11.4% | 4.7% | -12.5 | 0.0%
COc1nccnc1NS(=O)(=O)c1ccc(NC(=S)NC(=O)c2ccc(F)cc2)cc1 | 14.1µM* | -11.2% | 2.3% | ? | ?
O=c1[nH]c2ccccc2c2nc3ccccn3c12 | -4.0% | -20.8% | -1.2% | 5.0 | -0.9%
OC(CNc1nc2ccccc2s1)c1ccccc1 (stereo unspecified) | 6.7% | 10µM* | -2.6% | -81.6* | -1.1%
Cc1c(NC2=C(Cl)C(=O)N(c3ccccc3)C2=O)c(=O)n(-c2ccccc2)n1C | ? | -21.7% | -3.1% | -17.2 | -13.8%
C#CC[N+]1(CC#Cc2ccccc2)CCCCC1 | -3.2% | / | / | / | /
CCCCNS(=O)(=O)c1ccc2nc(SCC(=O)Nc3cccc(F)c3)[nH]c2c1 | -15.1% | -3.0% | ? | -98.3* | -2.6%
O=C(Cn1ccn(-c2cccc(Cl)c2)c(=O)c1=O)NCCc1ccccc1 | / | / | 6.0%[46 µM] | / | /
Cc1cc(C)nc(SCNC(=O)c2ccc(F)cc2)n1 | 4.5% | 14.1µM* | ? | 47.8 | -12.8%
CCOc1ccccc1OCC(=O)NCc1ccco1 | ? | -20.4% | 9.2% | 16.3 | -8.0%
O=C(Nc1ccc(SC(F)F)cc1)C12CCC(CC1)C2 | -1.4% | -4.3% | -2.3% | -112.6* | -1.8%
CCOc1ccc(C(=S)NC2CCCCC2)cc1OC | 39.8µM* | 20µM* | 19.4% | -24.2 | -3.4%
CCN(CC)S(=O)(=O)c1ccc(/C(O)=C(\C#N)c2nc3ccccc3n2C)cc1 | 20µM* | -18.3% | ? | 6.0 | -3.3%
O=C(c1ccco1)N(CCC(c1ccccc1)c1ccco1)Cc1ccco1 (stereo unspecified) | 3.55µM* | 20µM* | ? | 34.6 | -15.4%
Clc1ccccc1-c1nc2nc3ccccc3nc2n1-c1ccc2c(c1)OCO2 | 11.2µM* | -16.4% | -22.4% | ? | -3.1%
COCC(C)N=C1NN=C(c2ccc(NC(C)=O)cc2)CS1 (stereo unspecified) | ? | / | -6.3%[46 µM] | / | /
O=Cc1cccc(Br)c1 | ? | -8.1% | / | / | 0.1%
CC1CCC(NC(=O)N(CCCl)N=O)CC1 (stereo unspecified) | 12.6µM* | -8.7% | / | / | -4.7%
COC(=O)C1=C(C(=O)OC)[C@@H]2N(Cc3ccccc3)c3ccccc3[C@@]23C[C@@H](C(=O)OC)N(S(=O)(=O)c2cccs2)C3=N1 | -13.6%[13.5 µM] | -12.2% | 3.4%[9.22 µM] | / | 1.6%[11.4 µM]
O=C(c1c(O)c2ccc(Cl)cc2[nH]c1=O)C1CC1 | 1.1% | -0.7% | / | / | -1.6%
CCc1ccc(NC(=O)CSc2nc3ccsc3c(=O)n2C(C)CC)cc1 (stereo unspecified) | / | / | -15.4%[46 µM] | / | /
Cc1cccc(CSc2nncc(=O)[nH]2)c1 | -3.9% | -26.4% | -0.7% | -19.8 | 10.3%
